The list is not random: actives were taken first. Their share in the collection is about 11%.
L3MBTL1 block = qHTS Assay for the Inhibitors of L3MBTL1; actives 0.66% (n = 230,000); AlphaScreen L3MBTL1–H3K9me1 peptide binding; AID 485360, 2010; Potency, µM (doses to about 57.1 µM), for the others: at the top dose activity, negative = inhibition, actives largely listed as inhibitors; also: % is scaled to controls: 0 for no effect and ±100 for the full control effect; nearly all actives have a fitted effect of over 60% in size
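Displacement of a biotinylated histone H3(1-15) peptide monomethylated at Lys9 (75 nM) from L3MBTL1 (50 nM) was measured by AlphaScreen after a 30 min room-temperature compound incubation; cefsulodin titration served as intraplate control.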
JMJD2A Tudor = qHTS Assay for Inhibitors of JMJD2A-Tudor Domain; AlphaScreen JMJD2A-Tudor / H3K4me3 peptide binding; actives 4.4% (n = 390,000); AID 504339, 2011; Potency, µM (highest dose often 114 µM), inactives show at the highest dose activity change, negative = inhibition, actives largely listed as inhibitors; Lysine-specific demethylase 4A (Homo sapiens), O75164; also: % is scaled to controls: 0 for no effect and ±100 for the full control effect; nearly all actives have a fitted effect of over 50% in size
G9a block = qHTS Assay for Inhibitors of Histone Lysine Methyltransferase G9a; Histone-lysine N-methyltransferase EHMT2 (Homo sapiens), Q96KQ7; G9a H3K9 monomethylation, AlphaScreen, 2 h; Potency, µM (series often up to 102 µM), inactives show at the top dose activity, negative = inhibition, usual class: inhibitors; actives 8.8% (n = 350,000); also: % is scaled to controls: 0 for no effect and ±100 for the full control effect; nearly all actives have a fitted effect of over 75% in size
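Methyltransferase reactions run at room temperature for 2 h (20 nM enzyme, 500 nM biotin-H3K9 peptide, 20 uM SAM) after a 15 min compound preincubation; product detected by AlphaScreen beads and anti-H3K9me1 antibody.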
HP1b chromo inh = HTS for Inhibitors of HP1-beta Chromodomain Interactions with Methylated Histone Tails; Chromobox protein homolog 1 (Homo sapiens), P83916; AlphaScreen HP1-beta / biotin-H3K9me3 peptide binding; Potency, µM (series often up to 114 µM), for the others: at the top dose activity change, negative = inhibition, actives largely listed as inhibitors; actives 0.56% (n = 390,000); AID 540317, 2011; also: nearly all actives have a fitted effect of over 70% in size
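Compound inhibition of the preformed complex between 50 nM HP1-beta and 50 nM biotinylated H3K9me3 peptide was read by AlphaScreen. Buffer was PBS pH 7.4 with 0.01% Tween-20. Incubations ran 30 min at room temperature, with 10 ug/mL donor/acceptor beads.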
BAZ2B inh = qHTS Assay for Inhibitors of BAZ2B. Bromodomain adjacent to zinc finger domain protein 2B (Homo sapiens), Q9UIF8. actives 4.4% (n = 360,000). Potency, µM (top dose mostly 114 µM), inactives show at the highest dose activity change, negative = inhibition, hits mostly inhibitors. AID 504333, 2011. AlphaScreen BAZ2B-H3K14Ac peptide displacement; also: % is scaled to controls: 0 for no effect and ±100 for the full control effect; nearly all actives have a fitted effect of over 60% in size
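AlphaScreen displacement of biotin-H3(5-23)K14Ac peptide (50 nM final) from BAZ2B (50 nM final) in PBS pH 7.4, 0.01% Tween-20; complex preformed 30 min RT, then compounds (top 110 uM) 30 min RT, beads 20 min dark.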
* marks the source's active call; other numbers are inactive results; ? = inconclusive; . = no result given; [ ] = dose if it differs, or a comment. Calls follow the shape of the dose curve; as a rule, active = well fitted inhibition curve with a large enough effect; inconclusive = small, poorly fitted or top-dose-only effect; inactive = no such curve, though single readings can be large or run the other way. Potency is read from the fitted curve at half-maximal effect.

SMILES | L3MBTL1 block | JMJD2A Tudor | G9a block | HP1b chromo inh | BAZ2B inh
COc1ccc(-c2nc3ccccc3o2)cc1NC(=O)C(C)(C)Oc1ccc(Br)cc1 | . | -2% | -20%[59 µM] | 17% | -14%
COc1ccc(N/N=C(/C)c2cnnc(-c3ccccc3)n2)cc1 | -3% | 79µM* | 1.4µM* | -13% | -38%
Cc1ccc(S(=O)(=O)NC(=O)Nc2ccc(N(C)C)cc2)cc1 | . | 22µM* | ? | 18µM* | 14µM*
CCOC(=O)CC1C(=O)NCCN1C(=S)NC(=O)c1ccccc1OC (stereo not given) | . | 28µM* | . | -12% | -1%
CC1=CC(C)(C)NC(=S)N1c1cccc2cc(S(=O)(=O)O)ccc12 | ? | ? | 25µM* | 16% | -38%
CCOc1ccc(CNC(=O)c2ccc3c(c2)nc2n3CCCCC2)cc1 | . | -18% | -6%[59 µM] | 18%[57 µM] | 4%
CCSc1nc(-c2ccccc2OC)nc2c1Cc1c(CO)cnc(C)c1O2 | . | -12% | -37%[59 µM] | 20% | -11%
COCCNCCOc1ccccc1-c1ccccc1 | . | 14µM* | 10µM* | ? | ?
S=c1[nH]cnc2sc(Nc3ccccc3)nc12 | -29% | -36% | 13% | 30% | -9%
O=[S+]([O-])(/C=C/c1nc(Nc2cc(F)cc(F)c2)c2ncn(CC(F)F)c2n1)c1ccccc1 | . | -15% | . | . | .
CCOC(=O)N1CCN(S(=O)(=O)c2ccc(C(=O)N(CCCN(C)C)c3nc4cc(OC)ccc4s3)cc2)CC1 | -18% | -35% | 56µM* | 10% | -11%
Cc1sc2nc(C3CC3)nc(SCC(=O)N3c4ccccc4CC3C)c2c1C (stereo not given) | -2% | -7% | -22% | 14% | -9%
CCCn1c(=O)n(-c2cc(Cl)c(OC)cc2OC)c(=O)c2c3c(sc21)CN(C(C)=O)CC3 | . | -5% | -7%[59 µM] | 19% | -8%
COc1cc(C)c(N)cc1C(C)C | -8% | ? | ? | ? | ?
CS(=O)(=O)c1ccc(-c2sc3ccccc3c2C(=O)NCCCN2CCOCC2)cc1 | 1% | -11% | . | 29% | .
Cc1cc(C)cc(NC(=S)NCC2CCN(C(C)c3ccccc3)C2)c1 (stereo not given) | . | -20% | -45% | 20% | -17%
CC(C)NC(=O)c1ccc2c(c1)nc1n2CCCCC1 | . | -2% | -20%[59 µM] | 23%[57 µM] | 3%
CC(C)c1ccc(NC(=O)c2ccc3c(c2)C(=O)N(Cc2cccnc2)C3=O)cc1 | . | -18% | 100% | 17% | 6%
Oc1ccccc1-c1n[nH]c(=S)n1Cc1ccco1 | . | 5.6µM* | ? | -22% | -34%
CC(=O)N1CCN(CC(=O)Nc2sccc2C#N)CC1 | . | 56µM* | 52% | -12% | -26%
COc1cccc(NC(=O)N(Cc2c[nH]c3ccccc23)C2CCCCC2)c1 | . | -35% | 3%[59 µM] | 14% | .
COc1ccc(N2C(=O)CC(Nc3ccc(C)cc3)C2=O)cc1 (stereo not given) | . | -8% | 22% | 13% | 4%
CC(C)c1ccc(NC(=O)CN2C=NS(=O)(=O)c3ccccc32)cc1 | . | -19% | 1%[59 µM] | 25% | 3%
NC(=S)N/N=C/c1ccccc1[N+](=O)[O-] | 1% | -12% | . | ? | -10%
CCOC(=O)c1sc(N)c(C(=O)Nc2ccccc2)c1C | -7% | -20% | 10µM* | ? | -19%
SMILES | L3MBTL1 block | JMJD2A Tudor | G9a block | HP1b chromo inh | BAZ2B inh
O=C1c2cccc3cccc(c23)C(=O)N1CC1CCN(CC(O)COc2ccc3ccccc3c2)CC1 (stereo not given) | -1% | 13µM* | 10µM* | ? | ?
COc1ccc(/C=C2\Sc3ccc(C(=O)NCCN4CCCCCC4)cc3N(C)C2=O)cc1 | . | ? | 22µM* | -9%[57 µM] | ?
Cc1csc(CN(C)C(=O)CC2C(=O)NCCN2Cc2ccc(Cl)c(F)c2)n1 (stereo not given) | . | -10% | 40µM* | 40% | -22%
COc1ccc(-c2oc3ncn4nc(COc5c(C)cccc5C)nc4c3c2-c2ccc(OC)cc2)cc1 | . | 4% | 3%[59 µM] | 67% | 5%
Cc1ccc(NC(=O)CSC2=Nc3ccccc3C3=NC(Cc4ccccc4)C(=O)N23)cc1C (stereo not given) | . | -17% | -6%[59 µM] | 2% | ?
O=C(Cc1ncc(C(F)(F)F)cc1Cl)NCc1cccnc1 | . | -4% | 13% | 37% | -8%
CCN(CC)CCOC(=O)c1ccc(NC(=O)c2cc3cc(OC)ccc3oc2=O)cc1 | . | -3% | 1%[59 µM] | 19% | -10%
O=C1C2C3C=CC(C3)C2C(=O)N1CN(Cc1ccccc1)CN1C(=O)C2C3C=CC(C3)C2C1=O (stereo not given) | -1% | -4% | -3%[59 µM] | 15% | 18%
Cc1cc(NC(=O)CSc2nnc(Nc3ccccc3C)s2)no1 | -6% | 0%[11.4 µM] | ? | -15% | -20%
Cc1ccnc(SCC(=O)c2ccc(Br)cc2)c1C#N | 26% | ? | 50µM* | 37% | 16%
COc1ccc(NC(=O)c2cnn(-c3ccccc3)c2C)cc1 | 2%[2.29 µM] | -8% | 10%[0.501 µM] | 28% | -5%
COc1cccc(NC(=O)c2ccc(-c3ccc([N+](=O)[O-])cc3)o2)c1 | -7% | -21% | ? | 19% | -22%
CC(OC(=O)c1ccc(Cl)c(S(=O)(=O)N2CCOCC2)c1)C(=O)Nc1ccc(S(N)(=O)=O)cc1 (stereo not given) | 3% | -19% | -2% | 0% | 3%
Clc1ccc2c(N/N=C/c3cccc(Br)c3)ccnc2c1 | 6% | -35% | 12%[59 µM] | 13% | -6%
CCOc1ccccc1NC(=O)c1nc2nc(C)cc(C(F)F)n2n1 | . | -13% | -11%[59 µM] | 37% | 1%
COc1cc(C(=O)Oc2c(CN3CCOCC3)cc(Cl)c3cccnc23)cc(OC)c1OC | . | 56µM* | -16% | 17% | 20µM*
O=C(O)/C=C/C(=O)Nc1ccc(-n2ccc(C(F)(F)F)n2)cc1 | 1% | -17% | 45µM* | 31% | -2%
COC(=O)/C=c1/s/c(=C(\C#N)C(=O)NCc2ccco2)n(-c2ccccc2)c1=O | -8% | -6% | 45µM* | 12% | -7%
CCOc1ccccc1NC(=O)N1CCC2(CC1)Oc1ccccc1C(=O)N2Cc1ccccc1F | . | -18% | -23%[59 µM] | 17% | -16%
N#Cc1ccc(C(=O)Nc2ccc(S(=O)(=O)NC3=NCCCCC3)cc2)cc1 | . | -6% | 50µM* | 18% | ?
COc1cc2c(cc1OC)CN(CCC(=O)c1ccc(Br)cc1)CC2 | -4% | ? | 14µM* | -13% | -23%

Screens from PubChem.
